# Test results taken from PubChem BioAssay.
# A number with no mark means an inactive call. For some assays here: Results with a measured potency or affinity are listed apart. Activity calls are given as the source filed them. Unless noted, no rule for the calls is given here.
# What was measured:
# [1] = antimalarial activity against Dd2 strain (AID 2302;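 active = growth inhibition above 50% at the single 2 µM test dose, taken to imply half-maximal potency below 2 µM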;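 also: 0% = DMSO untreated growth and 100% = chloroquine plus artemisinin killed control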); settings: P. falciparum Dd2 in RBCs, LDH growth readout, 72 h; at 2 µM; active compounds read high
# [2] = human hepatoma cell viability loss – ATP luminescence, cytotoxicity control for P. falciparum antimalarial project, primary screen (AID 2303;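 active = inhibition above 50%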;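 also: 0% = DMSO wells and 100% = digitonin-killed cells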); settings: HepG2 viability, 24-48 h, at 10 µM, active compounds read high
# [3] = target: L-lactate dehydrogenase (Plasmodium falciparum (isolate CDC / Honduras)) (UniProt Q27743); test: PfLDH activity inhibition – cell lysate, 3D7 strain, counter-screen for P. falciparum growth inhibition project (AID 2304);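 also: 0% = vehicle and 100% = reference inhibitor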; settings: P. falciparum 3D7 crude extract, LDH APAD/NBT absorbance; at 2 µM; active compounds read high
# [4] = inhibition of 3D7 malaria parasite growth – strain 3D7 (AID 2306);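 also: 0% = DMSO wells and 100% = chloroquine plus artemisinin control wells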; settings: P. falciparum 3D7 erythrocytic growth, LDH absorbance, 72 h; at 2 µM; active compounds read high
# [5] = target: Calcium-dependent protein kinase 1 (Plasmodium falciparum (isolate 3D7)) (UniProt P62344); test: PfCDPK1 kinase inhibitors, biochemical, TCAMS library (AID 1159585; cut-off not given, nearly all actives have IC50 up to about 0.98 µM;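 also: inhibitors leave more ATP so luminescence rises with inhibition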); settings: recombinant PfCDPK1, Kinase-Glo ATP depletion luminescence
# [6] = target: Plasmodium falciparum protein kinase 6 (PK6, PF3D7_1337100) (UniProt Q8IDW1); test: PfPK6 kinase inhibitors, biochemical, TCAMS library (AID 1159586); settings: recombinant PfPK6, Kinase-Glo ATP depletion luminescence
# [7] = target: Protein kinase 7 (PK7), Plasmodium falciparum 3D7 (PF3D7_0213400) (UniProt Q7YTF7); test: inhibition of Plasmodium PK7 catalytic activity – biochemical, TCAMS antimalarial set, Kinase-Glo luminescence (AID 1159587); settings: recombinant PfPK7, Kinase-Glo ATP depletion luminescence
# [8] = target: Calcium-dependent protein kinase 4 (Plasmodium falciparum (isolate 3D7)) (UniProt Q8IBS5); test: PfCDPK4 kinase inhibitors, biochemical, TCAMS library (AID 1159588; cut-off not given, nearly all actives have IC50 up to about 0.91 µM); settings: recombinant PfCDPK4, Kinase-Glo ATP depletion luminescence
# Calcium-dependent protein kinase 4 (Plasmodium falciparum (isolate 3D7)), sequence (Q8IBS5 whole entry, looked up): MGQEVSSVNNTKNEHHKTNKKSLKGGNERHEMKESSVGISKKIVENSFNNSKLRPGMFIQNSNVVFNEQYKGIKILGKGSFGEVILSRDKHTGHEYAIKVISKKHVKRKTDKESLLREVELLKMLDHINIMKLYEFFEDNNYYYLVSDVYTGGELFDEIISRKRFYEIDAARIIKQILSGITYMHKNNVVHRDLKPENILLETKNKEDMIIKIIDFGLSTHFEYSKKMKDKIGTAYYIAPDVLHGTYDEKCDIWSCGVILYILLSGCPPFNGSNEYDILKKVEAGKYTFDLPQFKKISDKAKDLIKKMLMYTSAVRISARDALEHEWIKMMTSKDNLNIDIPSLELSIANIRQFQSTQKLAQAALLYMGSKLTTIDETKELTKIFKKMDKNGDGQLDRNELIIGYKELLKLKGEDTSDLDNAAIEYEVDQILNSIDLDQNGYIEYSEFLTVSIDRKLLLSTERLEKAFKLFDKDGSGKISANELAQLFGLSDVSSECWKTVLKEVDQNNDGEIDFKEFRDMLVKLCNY
# Protein kinase 7 (PK7), Plasmodium falciparum 3D7 (PF3D7_0213400), sequence (Q7YTF7 1-343): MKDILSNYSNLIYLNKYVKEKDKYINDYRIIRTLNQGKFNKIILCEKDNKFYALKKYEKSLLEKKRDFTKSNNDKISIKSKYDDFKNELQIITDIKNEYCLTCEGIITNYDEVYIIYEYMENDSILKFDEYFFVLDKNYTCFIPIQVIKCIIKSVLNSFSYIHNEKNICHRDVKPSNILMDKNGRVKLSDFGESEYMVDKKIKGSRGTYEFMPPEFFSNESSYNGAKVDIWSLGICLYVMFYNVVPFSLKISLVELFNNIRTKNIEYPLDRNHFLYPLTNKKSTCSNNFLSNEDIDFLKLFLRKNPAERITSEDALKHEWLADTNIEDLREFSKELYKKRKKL
# Plasmodium falciparum protein kinase 6 (PK6, PF3D7_1337100), sequence (Q8IDW1 1-305): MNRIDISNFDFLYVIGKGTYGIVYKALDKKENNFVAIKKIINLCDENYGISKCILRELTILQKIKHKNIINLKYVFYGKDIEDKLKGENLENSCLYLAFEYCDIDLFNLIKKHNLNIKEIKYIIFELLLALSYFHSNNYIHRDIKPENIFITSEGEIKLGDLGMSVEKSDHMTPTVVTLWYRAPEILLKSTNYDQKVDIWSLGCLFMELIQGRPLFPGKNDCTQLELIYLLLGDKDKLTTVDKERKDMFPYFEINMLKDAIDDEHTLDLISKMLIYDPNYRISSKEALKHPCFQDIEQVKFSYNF
# Calcium-dependent protein kinase 1 (Plasmodium falciparum (isolate 3D7)), sequence (P62344 whole entry, looked up): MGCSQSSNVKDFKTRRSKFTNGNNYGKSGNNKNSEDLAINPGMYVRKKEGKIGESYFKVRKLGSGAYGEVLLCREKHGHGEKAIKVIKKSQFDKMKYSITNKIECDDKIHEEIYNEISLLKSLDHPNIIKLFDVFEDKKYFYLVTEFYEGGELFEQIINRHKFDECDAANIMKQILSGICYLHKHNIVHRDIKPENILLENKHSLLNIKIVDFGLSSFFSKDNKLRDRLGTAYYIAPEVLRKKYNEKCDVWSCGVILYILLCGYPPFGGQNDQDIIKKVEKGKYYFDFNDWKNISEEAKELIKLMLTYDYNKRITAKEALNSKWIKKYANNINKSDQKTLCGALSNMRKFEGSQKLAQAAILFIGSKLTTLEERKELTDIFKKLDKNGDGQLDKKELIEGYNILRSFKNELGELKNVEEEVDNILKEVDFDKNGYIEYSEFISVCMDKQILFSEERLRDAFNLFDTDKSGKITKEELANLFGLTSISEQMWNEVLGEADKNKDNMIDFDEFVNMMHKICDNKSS
# L-lactate dehydrogenase (Plasmodium falciparum (isolate CDC / Honduras)), sequence (Q27743 whole entry, looked up): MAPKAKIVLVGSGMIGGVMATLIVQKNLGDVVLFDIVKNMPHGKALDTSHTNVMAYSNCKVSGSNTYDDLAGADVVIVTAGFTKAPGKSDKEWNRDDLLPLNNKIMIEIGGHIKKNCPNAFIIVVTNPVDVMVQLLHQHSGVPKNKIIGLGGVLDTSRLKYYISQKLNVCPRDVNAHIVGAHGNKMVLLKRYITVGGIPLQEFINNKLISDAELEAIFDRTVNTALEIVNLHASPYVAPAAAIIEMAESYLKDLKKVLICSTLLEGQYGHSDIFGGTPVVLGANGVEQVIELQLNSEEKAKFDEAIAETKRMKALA
SMILES,growth inhibition [1],inhibition [2],inhibition [3],growth inhibition [4],outcome [5],outcome [6],outcome [7],outcome [8]
CC(=O)Nc1ccc(CN(Cc2cccc(OC(C)(C)C)c2)Cc2ccc3c(c2)OCCO3)cc1,96% (active),-10%,8%,95% (active),inactive,inactive,inactive,inactive
O=S(=O)(NCCN1CCCC1)c1cccc(-c2ccc(CNC3Cc4ccccc4C3)cc2)c1,74% (active),79% (active),-4%,99% (active),inactive,inactive,inactive,inactive
Cc1cc(Nc2ccc(OCc3ccccc3Cl)cc2)c2cc(Cl)ccc2n1,58% (active),33%,5%,100% (active),inactive,inactive,inactive,inactive
O=C(/C=C/c1ccc(Cl)c(Cl)c1)NCCCCCN1CCCN(C(=O)Nc2ccc(Cl)cc2)CC1,-5%,21%,-5%,100% (active),inactive,inactive,inactive,inactive
NCc1ccc(CNCc2cccc(-c3ccc(-c4nc5ccccc5[nH]4)cc3)c2)cc1,58% (active),10%,-8%,100% (active),inactive,inactive,inactive,inactive
CNC(=O)NC1=NC(C)(C)N(OCCCOc2cc(Cl)c(Cl)cc2Cl)C(N)=N1,2%,7%,-3%,97% (active),inactive,inactive,inactive,inactive
O=C(NCCCCN1CCC(c2c[nH]c3ccc(-c4ccccc4)cc23)CC1)c1ccc(-c2ccccc2)cc1,40%,48%,3%,97% (active),inactive,inactive,inactive,inactive
CCCSc1nc2c(c(=O)n1CCc1ccccc1)C1(CCCC1)Cc1ccccc1-2,53% (active),46%,-4%,99% (active),inactive,inactive,inactive,inactive
O=C1NC(C(=O)Nc2ccccc2)C(c2ccccc2)S1 (stereo not given),99% (active),-4%,-1%,95% (active),inactive,inactive,inactive,inactive
O=C(Nc1cccc(CN2CCCN(Cc3cccc(Cl)c3)CC2)c1)c1ccc(Br)cc1,16%,38%,1%,92% (active),inactive,inactive,inactive,inactive
O=C(Nc1cc(F)c(F)c(-c2cccnc2)c1)N1CCc2cc(Cl)c(Cl)cc21,9%,0%,5%,94% (active),inactive,inactive,inactive,inactive
O=C(c1ccc([N+](=O)[O-])o1)N1CCC(c2cn(Cc3cccc(F)c3)c3ccccc23)CC1,95% (active),1%,-2%,97% (active),inactive,inactive,inactive,inactive
COc1ccc(CNC(=O)NC2CCN(c3ccnc(Nc4ccc(F)cc4)n3)CC2)cc1,4%,16%,-6%,87% (active),inactive,inactive,inactive,inactive
CN(C)c1ccc(C=CC(=O)NC(=O)c2ccccc2O)cc1,97% (active),6%,-1%,92% (active),inactive,inactive,inactive,inactive
Clc1ccc(Nc2nc(Nc3ccc(Cl)c(Cl)c3)nc(Sc3nc4ccccc4[nH]3)n2)cc1Cl,100% (active),10%,1%,99% (active),inactive,inactive,inactive,inactive
COc1ccc(CNC(=O)c2cnc3c(O)cccc3c2Nc2cccc(NC(=O)c3ccc(Cl)c(Cl)c3)c2)cc1,89% (active),54% (active),4%,96% (active),inactive,inactive,inactive,inactive
Nc1ccc(-c2nc3ccc(Oc4ccc5nc(-c6ccc(N)cc6)[nH]c5c4)cc3[nH]2)cc1,99% (active),18%,7%,100% (active),inactive,inactive,inactive,inactive
CSc1nc2cc3c(cc2n1C(=O)c1ccc(C)cc1)OCCO3,-1%,-6%,-6%,99% (active),inactive,inactive,inactive,inactive
CN(Cc1cccc(F)c1)C1CCN(c2cc(NC(=O)c3ccc(F)cc3)ccn2)C1 (stereo not given),14%,7%,-3%,83% (active),inactive,inactive,inactive,inactive
Cc1nc2ccc3ccc(CNc4ccc(C(=O)CC(CCC(=O)O)C(=O)O)cc4)cc3c2c(=O)[nH]1 (stereo not given),96% (active),51% (active),-1%,95% (active),inactive,inactive,inactive,inactive

SMILES,growth inhibition [1],inhibition [2],inhibition [3],growth inhibition [4],outcome [5],outcome [6],outcome [7],outcome [8]
CC(C)(C)OC(=O)Cn1cnc2cc(NC(=O)c3cc([N+](=O)[O-])cc([N+](=O)[O-])c3)ccc21,97% (active),11%,5%,100% (active),inactive,inactive,inactive,inactive
O=C(Nc1ccc(OC2CCN(Cc3ccsc3)C2)c(Cl)c1)c1ccc(F)cc1 (stereo not given),73% (active),-3%,-8%,89% (active),inactive,inactive,inactive,inactive
COc1ccccc1CC1CCCN(C2CCC(NC(=O)c3cc4ccccc4[nH]3)CC2)C1 (stereo not given),21%,23%,-2%,98% (active),inactive,inactive,inactive,inactive
O=C(Nc1ccc(Br)cc1)N(CCN1CCOCC1)CC(O)COCc1ccc(F)cc1 (stereo not given),3%,5%,-1%,90% (active),inactive,inactive,inactive,inactive
CCOc1cc2ccccc2cc1CNCCCCCCNCc1cc2ccccc2cc1OCC,76% (active),99% (active),2%,101% (active),inactive,inactive,inactive,inactive
CC[C@H](C)CNC(=O)c1cncc(-c2cccc(CN(C)C3CCN(C)CC3)c2)c1,59% (active),9%,1%,101% (active),inactive,inactive,inactive,inactive
Fc1cccc(COc2ccc(Nc3ncnc4sc(C#CC5CCCCN5)cc34)cc2Cl)c1 (stereo not given),100% (active),30%,3%,101% (active),inactive,inactive,inactive,inactive
CCCC(CNCc1cccc(OC(F)(F)F)c1)CNc1cc(=O)c2ccccc2[nH]1 (stereo not given),95% (active),-4%,-2%,101% (active),inactive,inactive,inactive,inactive
COc1ccc2nccc([C@@H](O)CN3CCC(NC(=O)C(c4cc5ccccc5o4)N4CCN(C(c5ccccc5)c5ccccc5)CC4)CC3)c2c1 (stereo not given in full),100% (active),18%,-4%,100% (active),inactive,inactive,inactive,inactive
CN=C(N)c1ccc(NC(=O)c2ccc(C(=O)Nc3ccc(C(N)=NC)cc3)cc2)cc1,91% (active),6%,0%,96% (active),inactive,inactive,inactive,inactive
COc1ccc2nccc(N3CCC(CCNCc4cc5c(cn4)OCCO5)CC3)c2n1,101% (active),18%,7%,100% (active),inactive,inactive,inactive,inactive
CCn1c(SCc2ccccc2)nc2c1c(=O)[nH]c(=O)n2C,30%,1%,-1%,96% (active),inactive,inactive,inactive,inactive
Cc1ccc(C)c2sc(N(CCCn3ccnc3)C(=O)c3ccco3)nc12,63% (active),28%,0%,96% (active),inactive,inactive,inactive,inactive
Cc1cnc(CN(Cc2ccc(-c3ccc(CNCCc4ccc(S(C)(=O)=O)cc4)cn3)cc2)C(=O)c2nn(-c3ccccc3)nc2C)cn1,21%,11%,0%,84% (active),inactive,inactive,inactive,inactive
Clc1cccnc1N1CCN(c2ncccc2Cl)CC1,0%,2%,4%,97% (active),inactive,inactive,inactive,inactive
COc1ccc(Cl)cc1NC(=O)CN(C)C(=O)c1cnn(-c2ccccc2)n1,99% (active),-6%,-2%,102% (active),inactive,inactive,inactive,inactive
Cc1ccc(Cn2ncc(NC3CCNCC3)c(Cl)c2=O)cc1NC(=O)Nc1ccc(-c2ccccc2)cc1,61% (active),18%,-2%,99% (active),inactive,inactive,inactive,inactive
COc1cc(C)c(NC(=O)c2cccc3c(=O)c(C)c(-c4ccccc4)oc23)cc1OC,32%,96% (active),2%,86% (active),inactive,inactive,inactive,inactive
CCn1cnc2c(N3CCCCS3(=O)=O)cc(C(=O)N[C@@H](Cc3ccccc3)[C@H](O)CNC3CCOCC3)cc21,87% (active),7%,6%,99% (active),inactive,inactive,inactive,inactive
Cc1cc(CN2CC[C@H](NC(=O)c3ccc(Cl)c(Cl)c3)C2)ccc1OC1CCN(C)C1 (stereo not given in full),24%,71% (active),-3%,101% (active),inactive,inactive,inactive,inactive
